According to PubChem BioAssay AID1863 (Southern Research Specialized Biocontainment Screening …, 2009):
Screen size: about 300,000 compounds; about 480 (0.16%) were called active.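 The calls were made as follows: active = inhibition over 29.93%, a cutoff 3 SD above the screen mean, later confirmed by dose response; inconclusive = inhibition over 29.93% but no dose response follow-up; inactive = inhibition at most 29.93% or unconfirmed.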 These entries were drawn from the full list. Measured potencies and affinities stand elsewhere.

Assay: inhibitors of PhoP regulon expression, primary screen, Salmonella Typhimurium, GFP reporter (AID 1863);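 also: 0% = low Mg2+ inducing control and 100% = high Mg2+ repressing control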
Conditions: S. Typhimurium PhoP-regulated promoter GFP reporter, 4 h; at 50 µM; hits give high values

inhibition, inactive:
CCOC(=O)N/N=C\c1cccc(OC)c1OC/C=C/c1ccccc1 1.25%
COc1ccccc1CN1C[C@@H]2C[C@@H](c3[nH]c4c(C)cccc4c3C)N3CCC[C@@]23C1=O -4.79%
CCOc1cccc(C(=O)NNC(=O)CCC(=O)O)c1 4.57%
NC(=O)c1ccccc1OCC(=O)N1CCCc2ccccc21 -3.13%
Cc1ccc(CN2CCC(c3nc4ccc(Cl)cc4[nH]3)CC2)cc1 22.6%
Clc1ccc2nc(C3CCN(Cc4ccccc4)CC3)[nH]c2c1 18.6%
COc1ccc(Oc2ncnc3sccc23)cc1 9.87%
Cc1cc(=O)oc2cc(OCC3CC(c4ccc(Br)cc4)=NO3)ccc12 (centres undefined) -2.2%
Cc1ccc(Cl)cc1NC(=O)C1C2CCC(O2)C1C(=O)O (centres undefined) -0.09%
FC(F)(F)c1ccc(N/N=C/c2cccnc2)nc1 -0.8%
Fc1cccc(/C=N/Nc2ccccn2)c1 10.3%
CCOc1cc(C2C(C(=O)c3ccccc3)=C(C(=O)OC)Nc3nnnn32)ccc1O (centres undefined) -7.95%
CCOc1ccc(NC(=O)Cn2c(=O)oc3cc(Cl)ccc32)cc1 -5.34%
OC(c1cc(C(F)(F)F)nc2c(C(F)(F)F)cccc12)C1CCCCN1 (centres undefined) -7.43%
FC(F)(F)c1cc(-c2ccccc2)nc(NC2CCCC2)n1 2.27%
CC(O)(c1ccccc1)C(c1ccccc1)C1CCCCN1 (centres undefined) 5.86%
O[C@@H](c1cc(C(F)(F)F)nc2c(C(F)(F)F)cccc12)[C@H]1CCCCN1 9.26%
Cc1ccccc1CN1[C@@H]2c3ccccc3C[C@@H]2OCCS1(=O)=O 5.91%
Nn1c(SCC(=O)Nc2ccc3c(c2)OCO3)nncc1=O -10%
Cc1cccnc1NC(=O)c1ccc2c(c1)OCO2 5.72%
CN(Cc1cc([N+](=O)[O-])c2cccnc2c1O)C1CCCCC1 24.8%
O=[N+]([O-])c1cc([N+](=O)[O-])c2cccnc2c1Oc1ccccc1O 11.2%
O=[N+]([O-])c1ccc(O)c2cccnc12 4.87%
O=[N+]([O-])c1ccc(O)c2ncccc12 -0.36%
O=[N+]([O-])c1ccc(Cl)c2cccnc12 2.44%
O=[N+]([O-])c1cccc2c(Cl)ccnc12 -15%
Nc1nonc1C(=O)NCCNC(=O)c1cccs1 17.7%
O=C(O)C1CCN(C(=O)COc2ccc3c4c(c(=O)oc3c2)CCCC4)CC1 4.17%
COc1ccc(N2CCN(c3oc(-c4ccco4)nc3C#N)CC2)cc1 26.4%
COc1cc(S(=O)(=O)n2ccnc2)ccc1Br -8.94%
O=C(NCC1CCCO1)C(C(=O)c1ccc(F)cc1)n1ccccc1=O (centres undefined) 2.45%
COc1ccc(S(=O)(=O)n2oc(=O)cc2-c2ccccc2)cc1 -4.7%
CCN(CC)C(=S)Nc1ccc([N+](=O)[O-])cc1 3.9%
Oc1ccc(Cl)cc1CNn1cnnc1 18.7%
Oc1ccc(Cl)cc1CNc1ccccn1 14.1%
O=C(c1cc2c(=O)oc3ccccc3c2s1)N1CCOCC1 2%
CCOC(=O)NCC(C#CCN(CC)CC)N(CC)CC (centres undefined) 4.11%
O=C(O)CSc1cc(NS(=O)(=O)c2ccc(Br)cc2)c2ccccc2c1O 0.22%
O=C(O)CSc1cc(NS(=O)(=O)c2ccc(Cl)cc2)c2ccccc2c1O -5.26%
CC(C)Oc1ccc(C(=O)OC(C)C(=O)Nc2nc(-c3cccc([N+](=O)[O-])c3)cs2)cc1 (centres undefined) 3.69%
COc1ccc(CN2C3CCC2CC(NC(=O)c2cccc(F)c2)C3)cc1 (centres undefined) 5.59%
NCC12CC3CC(C1)CC(c1ccc(Cl)cc1)(C3)C2 10.5%
Cc1ccc(C23CC4CC(CC(CN)(C4)C2)C3)cc1 26.1%
CCOC(=O)N1CCN(C(=O)c2ccc(NS(C)(=O)=O)cc2)CC1 12.6%
O=C(NCCc1ccccc1)c1ccc(-c2ccc(F)cc2)o1 0.73%
CCSc1nc(N2CCOCC2)c2ccccc2n1 -4.32%
COc1cc(NC(=O)Cn2ccsc2=N)c(C)cc1[N+](=O)[O-] 0.16%
CCc1ccc2[nH]c3nc(N/N=C/c4cccc(O)c4)nnc3c2c1 1.71%
CC(=O)N/N=C/c1c(C)[nH]n(-c2ccccc2)c1=O 3.32%
Oc1ccc(/C=N\Nc2nncc(-c3ccccc3)n2)cc1 1.9%
COc1ccc(S(=O)(=O)NCC(=O)N(CC(=O)NCc2ccco2)Cc2ccc(F)cc2)cc1 6.01%
c1ccc(Nc2ccccn2)nc1 -3.66%
Oc1ccccc1Nc1ccccn1 0.2%
CCCc1[nH]nc2c1C(c1ccc(OC)c(Cn3nnc4ccccc43)c1)C(C#N)=C(N)O2 (centres undefined) 6.36%
CC(C)(C)OC(=O)N1CCN(C(=O)c2[nH]cnc2C(=O)N[C@@H](Cc2ccccc2)C(=O)OCc2ccccc2)CC1 7.86%
COc1ccc(OC)c(N2C(N)=NC(N)=NC23CCCC3)c1 -1.52%
COc1cccc(C(=O)Nc2nnc(-c3cccs3)o2)c1 8.85%
O=C(Nc1nnc(-c2cccs2)o1)c1cccc(C(F)(F)F)c1 -1.86%
N=c1n(CC(=O)c2cccs2)c2ccccc2n1Cc1ccccc1 -1.64%
CCn1c(=N)n(CC(=O)c2ccc(Br)s2)c2ccccc21 9.45%
Cc1nc2ccc(S(=O)(=O)NCC(=O)Nc3cccc(F)c3)cc2s1 0.67%
Nc1c(Cl)ncnc1N/N=C/c1ccncc1 -8.59%
Nc1c(Cl)ncnc1N/N=C/c1ccc2ccccc2n1 -18.8%
Cc1cc(CNC(=O)C2CCC(=O)N(Cc3cccc(C(F)(F)F)c3)C2)no1 (centres undefined) 8.7%
